Screens (PubChem)
Hits are enriched below; roughly 12% of the tested compounds scored in any of these assays.
HP1b chromo inh – HTS for Inhibitors of HP1-beta Chromodomain Interactions with Methylated Histone Tails. AlphaScreen HP1-beta / biotin-H3K9me3 peptide binding. Potency, µM (titrated, usually from 114 µM), for inactives: top-dose activity change, negative = inhibition, usual class: inhibitors. 390,000 compounds, 0.56% hits. AID 540317, 2011; note: nearly all actives have a fitted effect of over 70% in size
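HP1-beta protein (50 nM final) preincubated 30 min at room temperature with biotinylated H3(1-18)K9me3 peptide (50 nM) in PBS pH 7.4, 0.01% Tween-20, then compound added for 30 min. AlphaScreen streptavidin donor/nickel chelate acceptor beads (10 ug/mL final), 30 min dark, luminescence read.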
BAZ2B inh – qHTS Assay for Inhibitors of BAZ2B; AlphaScreen BAZ2B-H3K14Ac peptide displacement; 360,000 compounds, 4.4% hits; Potency, µM (top dose mostly 114 µM), without a hit: top-dose activity change, negative = inhibition, usual class: inhibitors; note: % is set by controls: 0 for no effect and ±100 for the full control effect; nearly all actives have a fitted effect of over 60% in size
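AlphaScreen displacement: compounds (up to 110uM) incubated 30 min at room temperature with a preformed 50 nM BAZ2B/50 nM biotinylated H3K14Ac peptide complex in PBS pH 7.4 with Tween-20. Donor and acceptor beads at 10 ug/mL final added, 20 min light-protected before reading.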
G9a block – qHTS Assay for Inhibitors of Histone Lysine Methyltransferase G9a | Histone-lysine N-methyltransferase EHMT2 (Homo sapiens), Q96KQ7 | G9a H3K9 monomethylation, AlphaScreen, 2 h | Potency, µM (doses to about 102 µM), inactives show top-dose activity, negative = inhibition, most hits filed as inhibitors | 350,000 compounds, 8.8% hits; note: % is set by controls: 0 for no effect and ±100 for the full control effect; nearly all actives have a fitted effect of over 75% in size
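AlphaScreen detection with an anti-monomethyl H3K9 antibody quantified product after a 2 h room-temperature reaction containing 500 nM biotinylated H3K9 peptide, 20 µM SAM and 20 nM enzyme, which had been preincubated 15 min with compound.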
L3MBTL1 block – qHTS Assay for the Inhibitors of L3MBTL1; AlphaScreen L3MBTL1–H3K9me1 peptide binding; 230,000 compounds, 0.66% hits; Potency, µM (top dose mostly 57.1 µM), for inactives: at the top dose activity, negative = inhibition, most hits filed as inhibitors; AID 485360, 2010; Lethal(3)malignant brain tumor-like protein 1 (Homo sapiens), Q9Y468; note: % is set by controls: 0 for no effect and ±100 for the full control effect; nearly all actives have a fitted effect of over 60% in size
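First, the protein-peptide complex forms for 30 min at room temperature (L3MBTL1 50 nM, biotinylated H3K9me1 peptide 75 nM). Next, compounds are pin-transferred and incubated 30 min. Finally, AlphaScreen beads are added and read after 30 min.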
Sfp inh – qHTS Assay for Inhibitors of Bacillus subtilis Sfp phosphopantetheinyl transferase (PPTase) | Biochemical Sfp PPTase activity, qHTS | Potency, µM, for inactives: largest response in the series, negative = inhibition, hits mostly inhibitors | 310,000 compounds, 3.5% hits | AID 1490, 2009;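 note: the enzyme is Sfp with the accession as filed and its product quenches rhodamine fluorescence; 0% = enzyme reaction without inhibitor and -100% = no enzyme wells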
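After 15 min at room temperature with compound, 15 nM Sfp received 5 uM rhodamine-CoA plus 12.5 uM BHQ-2-ybbR (50 mM Hepes pH 7.6, 10 mM MgCl2). Rate came from the fluorescence difference over 30 min, ex 525/em 598 nm.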
JMJD2A Tudor inh – qHTS Assay for Inhibitors of JMJD2A-Tudor Domain; AlphaScreen JMJD2A-Tudor / H3K4me3 peptide binding; 390,000 compounds, 4.4% hits; Lysine-specific demethylase 4A (Homo sapiens), O75164; Potency, µM (titrated, usually from 114 µM), without a hit: top-dose activity change, negative = inhibition, most hits filed as inhibitors; AID 504339, 2011; note: % is set by controls: 0 for no effect and ±100 for the full control effect; nearly all actives have a fitted effect of over 50% in size
* marks the source's active call; other numbers are inactive results; ? = inconclusive; . = no result given; [ ] = another dose, or the depositor's remark. Calls come from the whole dose curve; as a rule, active = well fitted curve in the direction sought with a large enough effect; inconclusive = small, poorly fitted or top-dose-only effect, or another doubt; inactive = no such curve, though single readings can be large; an effect the other way counts as inactive or inconclusive. Potency is the fitted concentration of half-maximal effect.

SMILES	HP1b chromo inh	BAZ2B inh	G9a block	L3MBTL1 block	Sfp inh	JMJD2A Tudor inh
CC1=CC(C)(C)NC(=S)N1c1cccc(C)c1	13%[57 µM]	0%	28%[12.7 µM]	-5%	1%	-13%
CCSc1ncc(Cl)c(C(=O)Nc2ccc(S(=O)(=O)Nc3nccc(C)n3)cc2)n1	13%	-14%	?	.	.	-21%
Cc1ccc2oc(=O)n(Cc3ccccc3Cl)c2c1	120%	369%	103%[59 µM]	.	.	78%
CC(=O)CCc1ccc(OCCCCN2CCC(Cc3ccccc3)CC2)cc1	?	50µM*	10µM*	2%[11.4 µM]	?	3.5µM*
CCn1nc(C)c2c(-c3ccccc3)cc(=O)n(C(C)C(=O)NCc3ccc(C)cc3)c21 (centres undefined)	-12%	-19%	13%[59 µM]	.	.	-13%
O=C1C=CC(=O)N1Cc1ccccn1	59%	.	.	.	.	-9%
O=S(=O)(O)c1cccc2c(N=Nc3ccc(O)c4ncccc34)cccc12	22µM*	22µM*	10µM*	.	-7%	25µM*
CCn1c(SCC(=O)NCc2ccco2)nnc1-c1ccncc1	.	-25%	-29%	-10%	11%	.
CCCCCC1OC1C/C=C\C/C=C\C/C=C\CCCC(=O)O (centres undefined)	.	.	26%[59 µM]	.	5%	.
CC(C)C[C@@H](CNCC(=O)[C@H](C)NC(=O)c1[nH]cnc1C(=O)N[C@@H](C)CN)NC(=O)c1nc[nH]c1C(=O)N[C@@H](CC(=O)O)C(=O)O	?	.	.	.	.	79µM*
Cc1cccc(-n2c(O)c(C=Nc3ccccc3)c3ccccc3c2=O)n1	?	-30%	?	-16%	0%	11µM*
CCOC(=O)c1sc2nc(SCC(=O)NCc3ccco3)n(Cc3ccccc3)c(=O)c2c1C	21%	13%	-1%[59 µM]	-5%	-4%	-30%
COc1ccc2c(c1)NC(c1ccc(N(C)C)cc1)c1cccn1-2 (centres undefined)	102%	-3%	79µM*	1%	?	21%
CC(=C/c1ccco1)/C=N/NC(=O)c1ccncc1	21%	-23%	8%[59 µM]	-9%	-7%	-12%
COc1cccc(C2C(C(=O)/C=C/c3ccco3)=C(O)C(=O)N2CCN2CCOCC2)c1 (centres undefined)	28%	.	50µM*	.	?	-31%
CC(=O)c1c(COC(=O)c2ccco2)nc2ccccc2[n+]1[O-]	6%	50µM*	-34%[12.7 µM]	.	-28%	-13%
CCN(C(=O)C1CCCN(c2ncnc3c2nc2n3CCCCC2)C1)c1cccc(C)c1 (centres undefined)	2%	-22%	-30%[59 µM]	.	.	-19%
Cc1cccn2c(=O)c3cc(C(=O)NCCc4ccc(S(N)(=O)=O)cc4)n(C)c3nc12	17%	-6%	-8%[59 µM]	.	.	-22%
CCCC[C@H](NC(C)=O)C(=O)N[C@@H](CCC(=O)O)C(=O)N[C@@H](Cc1cnc[nH]1)C(=O)N[C@H](Cc1ccccc1)C(=O)N[C@@H](CCCN=C(N)N)C(=O)N[C@H](Cc1c[nH]c2ccccc12)C(=O)NCC(N)=O	.	.	.	.	34%	.
Cc1c(Nc2scc(-c3ccccc3)[n+]2-c2ccccc2)c(=O)n(-c2ccccc2)n1C	?	50µM*	28µM*	.	?	56µM*
CCOC(=O)c1c(C)sc(-c2c(-c3ccc4c(c3)OCCO4)[nH]c3c2c(=O)[nH]c(=O)n3C)c1O	21%	-34%	-25%[59 µM]	.	.	-12%
COc1cc2c(cc1OC)CN(CC(=O)Nc1ccc(C)cc1)CC2	26%	-36%	?	.	23%	-17%
COc1ccc(C/C(C)=N/NC(=O)c2cccnc2)cc1	10%	?	41%[59 µM]	3%	-15%	32µM*
CC(C)Oc1ccc(C(=O)NCC(c2ccc(N(C)C)cc2)N2CCc3ccccc32)cc1 (centres undefined)	?	16µM*	14µM*	.	.	7.1µM*
CSc1ccc(C2c3c(-c4ccccc4O)n[nH]c3C(=O)N2Cc2ccncc2)cc1 (centres undefined)	11%	?	-11%[59 µM]	.	.	?
SMILES	HP1b chromo inh	BAZ2B inh	G9a block	L3MBTL1 block	Sfp inh	JMJD2A Tudor inh
CC1=CC2C(C(C)C)CCC(C)(O)C2CC1 (centres undefined)	.	.	.	.	-2%	.
Oc1ccc(N=Nc2nc(-c3ccccc3)c(-c3ccccc3)[nH]2)cc1	-72%	11µM*	20µM*	?	16%	22µM*
Cc1ccc(-n2ncc(C(=O)NCC3CCN(C4CCCC4)C3)c2C2CCN(C(=O)OC(C)(C)C)CC2)cc1 (centres undefined)	47%	?	71µM*	.	-8%	-30%
O=C(COc1ccccc1)N(Cc1cccnc1)c1nc2c(F)cccc2s1	23%	-7%	14%[59 µM]	.	.	-10%
COc1ccc(-c2sc(Nc3cccc4ccccc34)n[n+]2C)c(C)c1C	109%	.	.	.	.	41%
O=C(O)c1ccc(N/N=C/c2c[nH]c3ccccc23)cc1	21%	?	?	.	-13%	-18%
CN1C(=O)/C(=C/c2cn(CC(=O)N3CCCCC3)c3ccccc23)c2ccccc21	.	?	11µM*	.	2%	.
O=C(Oc1ccccc1)N1CCC2(CC1)CCN(c1ncccn1)CC2	.	.	-2%[12.7 µM]	.	-7%	.
Cn1c(SCC(=O)c2ccccc2)nnc1-c1ccccn1	38%	79µM*	-2%	-12%	9%	-9%
CCN1CCN(C(=O)c2cc3cc(F)ccc3[nH]2)CC1	16%	-12%	-31%	.	1%	-14%
Cc1ccc2c(c1)cc1c(=O)n(CC(=O)NC(C)CCc3ccccc3)nc(C)n12 (centres undefined)	30%	-12%	0%[59 µM]	.	.	-2%
Cc1[nH]n(-c2ccccc2)c(=O)c1N=Nc1ccccc1C(=O)O	-7%	?	?	-9%	-15%	?
CCOc1ccc(CN2CCN(C(=O)c3cccc4ccccc34)CC2)cc1	?	45µM*	14µM*	-11%	-24%	25µM*
COc1ccc(CSc2nnc3[nH]c(=O)cc(N)n23)cc1	2%	-22%	35µM*	5%	?	-16%[11.4 µM]
O=C(Nc1ccc(-c2cc(C(F)(F)F)nn2-c2ccccc2)cc1)c1cccc(F)c1	27%	-8%	5%[59 µM]	.	.	3%
Cc1ccc(C(=O)/C=C/c2ccc(-c3ccc(C)cc3)o2)cc1	-25%	-34%	?	0%	8.9µM*	79µM*
CCCCCOP(=O)(OCCCCC)C1(NS(=O)(=O)c2ccccc2)C=CC(=O)c2ccccc21 (centres undefined)	?	-2%	8.9µM*	-5%	11%	-29%
COc1ccc(CNC(=O)COC(=O)c2cncc(Br)c2)cc1	29%	-17%	40µM*	8%	14%	-14%
OC(COC1CCCCC1)CN1CCCCC1 (centres undefined)	-20%	56µM*	7.9µM*	.	-11%	79µM*
